Source: PubChem BioAssay
This is one part of a sample in which hits are shown more often than they occur.
mcGAS RapidFire: inhibitors of mouse cGAS. inhibition, % at 12.5 µM. 0.18% of 130,000 active. recombinant mouse cGAS, cGAMP by RapidFire MS. Q8C6L5;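 active means inhibition of cGAS enzyme activity at or above 60%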;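 further: enzyme stimulated by 45 bp dsDNA with ATP and GTP substrates; cGAMP share of summed cGAMP plus half ATP and half GTP signals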
Target sequence (Q8C6L5 whole entry, looked up): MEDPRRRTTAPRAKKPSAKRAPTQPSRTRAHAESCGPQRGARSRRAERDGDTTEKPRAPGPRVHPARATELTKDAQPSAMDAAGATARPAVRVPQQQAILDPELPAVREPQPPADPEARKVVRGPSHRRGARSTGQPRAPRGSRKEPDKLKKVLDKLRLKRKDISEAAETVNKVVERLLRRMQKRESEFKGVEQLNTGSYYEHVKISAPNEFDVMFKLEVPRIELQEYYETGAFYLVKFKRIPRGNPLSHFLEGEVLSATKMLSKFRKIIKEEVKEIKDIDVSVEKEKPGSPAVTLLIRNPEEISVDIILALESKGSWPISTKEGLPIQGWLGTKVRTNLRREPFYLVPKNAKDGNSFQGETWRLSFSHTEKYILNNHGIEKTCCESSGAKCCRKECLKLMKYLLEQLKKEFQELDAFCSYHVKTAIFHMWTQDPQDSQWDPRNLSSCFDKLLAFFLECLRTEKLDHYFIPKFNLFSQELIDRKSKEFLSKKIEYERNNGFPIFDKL
* marks the source's active call; other numbers are inactive results; ! = a repeat was not active.

SMILES	mcGAS RapidFire
Cc1nc2c(cc(OS(=O)(=O)c3cccs3)c3ccsc32)s1	62*
CC(=O)c1cc(-c2ccccc2)n(CC(=O)O)c1C	-18
O=c1cc(CNCCCN2CCOCC2)c2cc3c(cc2o1)CCC3	4
CCCCCCCCCCCCCCCC[N+](C)(C)C	98*!
O=C(Nc1cccnc1)c1cnc(N2CCN(Cc3ccccc3)C2=O)s1	-9
Cc1cc(O)c(C(c2ccncc2)N2CCCCC2)c(=O)n1Cc1ccccn1 (configuration not stated)	25
C=CCN1CC(C(=O)N(CC=C)Cc2ccccc2C)CCC1=O (configuration not stated)	-7
N#CC1(NC(=O)c2ccc3c(c2)CCCC3)CCOCC1	-8
CC(C)(O)CCOc1ccccc1S(=O)(=O)C(F)(F)F	72*
C[C@@H]1CN(CCC(=O)N2CCC3(CCN(C)CC3)C2)C[C@H](C)O1	-15
COc1cccc2c1C(=O)c1c(O)c3c(c(O)c1C2=O)C[C@@](O)(C(C)=O)C[C@@H]3O[C@H]1C[C@H](N)[C@H](O)[C@H](C)O1	91*!
OCc1cc(O)c2c(O)c3c(O)cccc3c(O[C@@H]3O[C@H](CO)[C@H](O)[C@@H](O)[C@H]3O)c2c1	-6
Cc1cc(Br)cc2c1NCCC2	5
CSc1nnc(CC2CCN(Cc3cccc4c3OCO4)CC2)n1C	-15
CCN(CC)C(=S)SSC(=S)N(CC)CC	76*!
C=CCSc1nnc(N)s1	-7
O=C(c1ccc(C(F)(F)F)cc1)C1CCCN(C(=O)/C=C/c2ccncc2)C1 (configuration not stated)	6
CCOC(=O)C1=C(C)NC(=O)C(C#N)C1c1ccc([N+](=O)[O-])cc1 (configuration not stated)	-7
CCn1cc(C(=O)OCC2CCN(C)C2c2ccc(OC)cc2)cn1 (configuration not stated)	-16
CSc1ncc(C(=O)Nc2cc(C(C)(C)C)nn2C2CCS(=O)(=O)C2)n1-c1ccc(F)cc1 (configuration not stated)	-2
S=c1[nH]nc2c3cnn(-c4ccccc4)c3ncn12	-3
COc1cccc(/C=N\Nc2nnc(C)n2N)c1OCc1ccccc1Cl	-4
C=CCSc1nnc2n1N=CN(c1ccccc1)C2	-5
CCN1C(=O)C(=Cc2cc(C)n(CC(F)(F)F)c2C)SC1=S	-11
O=C(O)C1=CC(=C(c2ccc(O)c(C(=O)O)c2)c2ccc(O)c(C(=O)O)c2)C=CC1=O	95*
SMILES	mcGAS RapidFire
C1CCc2c(sc3nc(C4CC4)nc(NCC4(N5CCOCC5)CCSC4)c23)C1 (configuration not stated)	6
COC(=O)Cn1c(=O)n(C)c2c(=O)n(C)c(=O)n(C)c21	-8
COc1ccc(C)cc1C(C)Nc1cc(C)nc2ncnn12 (configuration not stated)	4
CCC1=NN2C(=N)/C(=C/c3cccc(OS(=O)(=O)c4ccc(C)cc4)c3)C(=O)N=C2S1	24
CCn1cc(C(=O)O)c(=O)c2cnc(N3CCCC3)nc21	78*
CCN1CC(C(=O)Nc2ccccc2C(C)C)CC1=O (configuration not stated)	3
COCCNC(=O)c1csc(N2CCN(C)C2=O)n1	-10
Cc1cc(-c2nnc3sc(-c4ccc5ccccc5n4)nn23)n[nH]1	-7
O=c1ccc(-c2cccs2)nn1CCCNS(=O)(=O)c1ccc2c(c1)OCCO2	6
CC(CC#N)Sc1ccccc1NC(=O)C1CC(=O)N(CC2CC2)C1 (configuration not stated)	66*
CCCOC1CCCN(c2cc(CCN)nc(C)n2)C1 (configuration not stated)	97*
CC(=O)c1ccc(NC(=O)CSc2nnc(NCC(C)C)s2)cc1	-2
O=C(CN1c2cccc3cccc(c23)S1(=O)=O)c1c[nH]c2ccccc12	87*
O=C1N=c2ccccc2=C1c1sc(=S)n(-c2ccc(O)cc2)c1O	2
COc1ccc(NS(=O)(=O)/C=C/c2ccccc2)cn1	-6
CCOc1ccc(OCCOc2ccc(Br)cc2)cc1	-3
CC(C)NC(=O)C1CCN(c2nc3ncn(CC(=O)NC4CCc5ccccc54)c(=O)c3s2)CC1 (configuration not stated)	-6
Cc1cc(O)c(C2=Nc3ccccc3SC(c3ccc([N+](=O)[O-])cc3)C2)c(=O)o1 (configuration not stated)	-4
CCCn1c(=O)n(CCC(=O)N2CCCn3ncnc32)c2ccccc21	-12
Cc1nc(CCN)cc(N2CCC(N3CCCC3)CC2)n1	-12
COc1cc(N2CCN(S(=O)(=O)c3ccc4nc(C)sc4c3)CC2)nc(C)n1	2
Cc1cc(-c2cc(=O)[nH]c(-c3ccc(CN4CCN(C)CC4)cc3)n2)c(C)o1	71*
CC(=O)NC(C)(C#N)c1ccccc1 (configuration not stated)	-20
NC(=S)NN=Cc1c[nH]c2ccccc12	-2
O=C(Cc1ccc(C(F)(F)F)cc1)Nc1ncccc1O	-4
